Source: PubChem BioAssay (National Center for Advancing Translational Sciences (NCATS))
HPGD inh: blocks human HPGD enzyme activity | actives 4.3% (n = 150,000) | Potency, µM, most hits filed as inhibitors | AID 894 | purified HPGD, NADH fluorescence kinetic, PGE2 substrate | P15428; active = well fitted inhibition curve with a large enough effect, not every such curve was filed as active; inconclusive = small, poorly fitted or top-dose-only effect, or another doubt; inactive = no such curve, though single readings can be large or run the other way
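NADH formation kinetics: reaction with 30 uM PGE2 and 1 mM NAD+ (final), 20 nM enzyme, Tris-HCl pH 8 with Tween 20, after 15 min compound preincubation at room temperature. Fluorescence change, last versus first of five reads.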
ALDH1A1 block: inhibitors of human aldehyde dehydrogenase 1A1. P00352. Purified ALDH1A1, NADH fluorescence, propionaldehyde substrate. Potency, µM (highest dose often 75.3 µM), most hits filed as inhibitors. actives 7.3% (n = 220,000); active = well fitted inhibition curve with a large enough effect, not every such curve was filed as active; inconclusive = small, poorly fitted or top-dose-only effect, or another doubt; inactive = no such curve, though single readings can be large or run the other way
IMPase cell inh: membrane-permeable compound that blocks inositol monophosphatase. inhibition (IP1 accumulation), % at 46.1 µM. 120,000 tested, under 10 active. AID 901. CHO-M1 cells, IP1 accumulation, HTRF TR-FRET ratio; active = well fitted curve in the direction sought with a large enough effect in the signal ratio, not every such curve was filed as active; inconclusive = small, poorly fitted or top-dose-only effect, or a change in a side signal; inactive = no such curve, though single readings can be large or run the other way; the % refers to the signal ratio;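 note: cells stimulated with carbachol in lithium chloride buffer; higher means more IMPase inhibition seen as more IP1 and lower FRET ratio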
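The IP-One HTRF competitive assay in carbachol-stimulated CHO-M1 cells quantifies cellular IP1. Compounds spanned up to 46 uM final, and activity is expressed as AC50 from concentration-response fits of the ratio and donor data.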
NPSR antagonist: blocks cAMP signaling of the human neuropeptide S receptor; Q6W5P4; CHO-NPSR cells, cAMP TR-FRET, antagonist mode; Potency, µM (titrated, usually from 38.3 µM), usual class: inhibitors; actives 1% (n = 220,000); note: nearly all actives have a fitted effect of over 50% in size
Target sequence (Q6W5P4 whole entry, looked up): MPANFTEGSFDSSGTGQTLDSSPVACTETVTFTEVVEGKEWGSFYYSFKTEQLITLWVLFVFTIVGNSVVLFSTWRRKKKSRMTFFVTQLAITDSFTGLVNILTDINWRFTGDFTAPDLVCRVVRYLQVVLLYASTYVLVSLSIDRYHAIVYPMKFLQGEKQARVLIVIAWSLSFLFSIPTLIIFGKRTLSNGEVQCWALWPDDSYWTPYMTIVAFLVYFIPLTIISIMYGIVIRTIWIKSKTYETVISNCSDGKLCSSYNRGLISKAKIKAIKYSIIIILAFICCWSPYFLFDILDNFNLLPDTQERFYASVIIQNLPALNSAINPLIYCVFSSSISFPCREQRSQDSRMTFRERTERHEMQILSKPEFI
ALOX12 inhib: inhibitors of human 12-lipoxygenase (ALOX12); P18054; purified 12-hLO, xylenol orange hydroperoxide absorbance; Potency, µM (titrated, usually from 57.1 µM), actives largely listed as inhibitors; actives 0.12% (n = 150,000); note: nearly all actives have a fitted effect of over 55% in size
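Purified human 12hLO (150 nM), preincubated 15 min with compound, then 40 uM arachidonic acid for 30 min, room temperature, Hepes pH 7.0 with 0.01% Triton X-100. Hydroperoxide detected by ferrous iron/xylenol orange; 573/405 nm absorbance ratio gives reaction progress.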
IMPase Li inh: membrane-permeable IMPase blocker, potentiated with lithium; Potency, µM (doses to about 59.4 µM), hits mostly inhibitors; actives 0.35% (n = 210,000); CHO-M1 cells, IP1 TR-FRET (IP-One), carbachol + lithium;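 note: IP1 builds up when IMPase is blocked and the TR-FRET signal falls; nearly all actives have a fitted effect of over 50% in size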
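IP1 accumulation measured by competitive TR-FRET in lysed CHO-M1 cells after 30 min compound exposure at 37C, with a small lithium addition to potentiate weak responses. Hill-equation AC50 from ratio and donor-channel data.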
Numbers stand for hits; i = inactive; ? = inconclusive; nt = no result given; ! = a repeat was not active; [ ] = remark or other dose. Only some compounds are listed: those with a hit (about 8.9% of all), similar ones and a draw of the others. Unless noted, calls come from the whole dose curve; as a rule, active = well fitted curve in the direction sought with a large enough effect; inconclusive = small, poorly fitted or top-dose-only effect, or another doubt; inactive = no such curve, though single readings can be large; an effect the other way counts as inactive or inconclusive.

SMILES	HPGD inh	ALDH1A1 block	IMPase cell inh	NPSR antagonist	ALOX12 inhib	IMPase Li inh
N[C@H](C(=O)N[C@@H]1C(=O)N2C(C(=O)O)=C(Cl)CS[C@@H]12)c1ccccc1	i	11µM!	i	nt	i	i
CN(C)CCN1CC(O)=C(c2nc3ccccc3s2)C1=N	nt	nt	nt	i[7.67 µM]	nt	nt
CCC(c1ccccc1)c1nc(-c2cccnc2)no1 (stereo unspecified)	i	i	nt	i	i	i
Cc1oc2cc(OCc3cnn(-c4ccccc4)c3)ccc2c(=O)c1Oc1ccccc1F	i	5µM	nt	i	i	i
Cn1c(=O)c2c(nc(N3CCCCC3)n2CCSc2nc3ccccc3s2)n(C)c1=O	i	28µM	i	i	i	i
COc1ccc(-c2n[nH]c(=S)n2/N=C/C=C/c2ccccc2OC)cc1	1.3µM	i	i	i	i	i
CCCNC(=O)c1noc2c1CCc1cc(OC)ccc1-2	nt	?	nt	i	nt	i
O=C(CN(CCc1ccccc1)C(=O)Cn1nnc(-c2cccs2)n1)NCc1ccco1	i	12.6µM	i	i	i	i
CCC(C)NS(=O)(=O)c1ccc(S(=O)(=O)N2CC=C(c3ccc(F)cc3)CC2)cc1 (stereo unspecified)	?	i	nt	i	i	i
CCOC(=O)c1[nH]c(C)c(/C=N/O)c1C	?	i	i	i	i	i
Cc1ccc(NC(=O)c2snc3c(=O)[nH]cnc23)cc1C	i	i	i	i	i	i
CC(=Nc1ccccc1)C1=C(O)CSC1=O	i	25µM	i	i	i	i
O=C(COC(=O)c1ccc2c(c1Cl)C(=O)c1ccccc1C2=O)NC1CC1	7.9µM	?	nt	i	i	i
CCSC1=NCN(CCCC(=O)O)CN1	i	i	i	i	i	i
C/C(=N\NC(=O)c1cccc(Cl)c1)C1C(=O)c2ccccc2C1=O	?	13µM	nt	i	i	i
Cc1ccc(CNC(=O)COC(=O)C2CCN(S(=O)(=O)c3cccs3)CC2)cc1	nt	i	nt	i	nt	i
CNc1nc(N/N=C/c2cc3c(cc2[N+](=O)[O-])OCO3)nc(Nc2ccccc2)n1	nt	i	nt	i	nt	i
Cc1ccc2c(Cl)cc(Cl)c(OCC(=O)Nc3cc(C)on3)c2n1	i	i	i	i	i	i
O=C(NC1CCCC1)c1cc(S(=O)(=O)N2CCOCC2)c(Cl)cc1Cl	nt	i	nt	i	nt	i
COc1ccc2c(c1)C1=C(CC2)C(c2ccc(C)cc2)NC(=S)N1 (stereo unspecified)	nt	0.4µM	nt	i	nt	i
COc1ccc(NCc2nnc(SCC(=O)N3CCCc4ccccc43)n2C)cc1	i	3.2µM	i	?	i	i
CCOC(=O)C1=C(C)NC(C)=C(C(=O)OCCNC(=O)c2cccnc2)C1c1cccc([N+](=O)[O-])c1 (stereo unspecified)	i	i	nt	i	i	i
CC(C)OC(=O)C1=C2SCC(=O)N2C(N)=C(C#N)C1	i	?	i	i	i	i
Cc1cc(C)c(NC(=S)NC(=O)c2ccc(-c3ccccc3)cc2)c(C)c1	i	10µM	i	i	i	i
COc1ccc(NCc2nnc(SCC(=O)c3ccc(C)cc3)o2)cc1	i	28µM	i	i	i	i
SMILES	HPGD inh	ALDH1A1 block	IMPase cell inh	NPSR antagonist	ALOX12 inhib	IMPase Li inh
O=C(CSc1nnnn1-c1ccccc1)Nc1ccc(Cl)cn1	i	2.2µM	i	i	i	i
CC(C)(C)C(=O)Cn1ncc(Cl)c(Cl)c1=O	nt	?	nt	i	nt	i
CN(C(=S)NC(=O)Cc1ccccc1)c1ccccc1	nt	?	nt	i	nt	i
CCC(Oc1ccccc1)C(=O)Nc1cc(C)on1 (stereo unspecified)	i	i	i	?	i	i
Cc1ccc(N2C(=O)C3C4C=CC(CNC(=S)N5CCN(c6ccccn6)CC5)(O4)C3C2=O)cc1 (stereo unspecified)	nt	?	nt	?	nt	i
C=C(C)C1CC=C(C)/C(=N/NC(=O)CNc2ccc(C)cc2C)C1 (stereo unspecified)	i	i	nt	i	i	i
